The structures appear in SMILES notation.

Holding throughout (settings): concentration: 1 μM, replicates: in singlicate; n = 1
Test [1] concerns T1, ERK8.
T1 construct: gene MAPK15

Test [2] has as its system ERN1.
Test [3] has as its system T2, FAK.
T2 construct: gene PTK2

The test system of test [4] is FER.
For test [5], the system named is FES.
For test [6], the system named is FGFR1.
The subject of test [7] is FGFR2.
For test [8], the system named is FGFR3.
In test [9] the test system is FGFR4.
Test [10] has as its system FGR.
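Further: KINOMEscan kinase panel screen.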

On to `CS(=O)(=O)Cc1ccc(Nc2nccc(-c3c(-c4cccc(NC(=O)C5CCCCC5)c4)nn4ncccc34)n2)cc1` [GSK350559], for which the “%Inh” value worked out at 0% in test [1]; 33% in [2]; 0% in test [3]; 8% in test [4]; 0% in [5]; 0% in [6]. Also, the “%Inh” value amounted to 41% in test [7], 16% in [8], 6% in test [9] and 27% in [10].
With `CC(=O)c1c(C)c2cnc(Nc3ccc(N4CCNCC4)cn3)nc2n(C2CCCC2)c1=O`, the “%Inh” value is given as 17% in test [1]; 0% in test [2]; 0% in [3]; 4% in test [4]; 0% in test [5]; 2% in test [6]. Moreover, the “%Inh” value in test [7] was found to be 0%; in test [8], 0%; in [9] it was 0%; in test [10], 20%.
Consider `COc1cc2ncnc(Nc3cccc(Br)c3)c2cc1OC.Cl` [GI230329], for which the “%Inh” value in [1] came to 0%; in test [2], 2%; in test [3] it was 0%; in test [4], 31%; in [5], 0%; in [6], 0%. Further, the “%Inh” value in test [7] was 22%; in [8], 11%; in test [9], 0%; in test [10] it was 26%.
Regarding `CS(=O)(=O)CCNCc1nc(-c2ccc3ncnc(Nc4ccc5c(cnn5Cc5ccccc5)c4)c3c2)cs1.Cl.Cl` [GW569716], the “%Inh” value in [1], in [2], in test [3], in test [4], in [5] and in [6] was 0% throughout. Further, the “%Inh” value is given as 0% in test [7], 0% in test [8], 8% in test [9] and 24% in [10].
In the case of `COC(=O)C(NC(=O)NC1CCN(c2ccnc(Nc3ccc(F)cc3)n2)C1)c1ccccc1` (centres unmarked) [GSK1379712], the “%Inh” value in test [1] is listed as 0%; in [2] it was 4%; in [3] it was 0%; in test [4], 19%; in test [5], 0%; in test [6], 0%. Moreover, the “%Inh” value in [7] came out at 0%; in test [8] it was 7%; in test [9] it was 19%; in [10], 8%.
On to `COc1ccc(CSc2nnc(-c3ccc4nccn4c3)o2)cc1C(F)(F)F`, for which the “%Inh” value in test [1] is listed as 39%; in test [2], 0%; in test [3] it was 0%; in [4], 4%; in test [5] it was 14%; in test [6], 4%. For the same compound, the “%Inh” value in test [7] stood at 4%; in [8], 0%; in test [9], 0%; in test [10] it was 19%.
In the case of `CC(C)c1cc(-c2ccc3c(N)n[nH]c3c2)nc(N)n1` [GSK2250882], the “%Inh” value in test [1] was 0%; in [2] it was 4%; in [3], 0%; in test [4] it was 14%; in [5], 19%; in [6] it was 0%. Besides, the “%Inh” value in test [7] worked out at 18%; in test [8], 9%; in [9], 8%; in test [10] it was 34%.
Take `Nc1nccc(-c2c(-c3ccc(F)cc3)ncn2C2CCN(Cc3ccccc3)CC2)n1` [SB-219980]: the “%Inh” value in test [1] is 0%; in [2] it was 41%; in test [3] it was 0%; in test [4] it was 0%; in test [5] it was 23%; in test [6], 0%. The “%Inh” value stood at 0% in [7], 0% in [8], 0% in [9] and 18% in [10].
With `Cc1c(Cn2c3ccccc3n3c(=O)cc(N4CCOCC4)nc23)cccc1C(F)(F)F` [GSK2306394], the “%Inh” value is reported as 26% in [1]; 10% in test [2]; 0% in [3]; 6% in test [4]; 0% in test [5]; 4% in [6]. The “%Inh” value stood at 2% in [7], 0% in test [8], 0% in test [9] and 0% in [10].
As to `CNC(=O)c1ccc(C)c(-n2c(C)cc(OCc3ccc(F)cc3F)c(Br)c2=O)c1`, the “%Inh” value in [1] is listed as 13%; in test [2], 0%; in test [3] it was 0%; in [4], 18%; in test [5] it was 0%; in test [6], 0%. In addition, the “%Inh” value in [7], in test [8], in test [9] and in test [10] was 0% throughout.
Turning to `O=C(Nc1n[nH]c2cc(-c3ccsc3)ccc12)C1CC1` [SB-732932], the “%Inh” value in test [1] is reported as 92.4%; in [2], 8%; in test [3], 6%; in test [4], 0%; in [5], 0%; in [6], 1%. Also, the “%Inh” value turned out to be 0% in test [7], 3% in test [8], 0% in test [9] and 13% in [10].
Turning to `Fc1ccc(-c2nc3n(c2-c2ccncc2)CCS3)cc1` [GI98581], the “%Inh” value came to 0% in test [1]; 28% in test [2]; 0% in test [3]; 13% in test [4]; 0% in test [5]; 0% in [6]. The “%Inh” value in test [7] amounted to 0%; in [8] it was 20%; in test [9] it was 0%; in test [10], 21%.
As to `COc1ccc(Nc2nccc(NCCNC(=O)Nc3cc(C)ccc3C)n2)cc1` [GSK1379899], the “%Inh” value in test [1] is 43%; in test [2], 0%; in test [3], 0%; in test [4], 17%; in test [5] it was 4%; in test [6], 11%. The “%Inh” value was 15% in test [7], 0% in [8], 0% in test [9] and 14% in [10].
Turning to `Fc1ccc(-c2nc[nH]c2-c2ccncc2)cc1` [SB-217360], the “%Inh” value in test [1] was 4%; in [2], 43%; in test [3], 0%; in [4] it was 23%; in test [5], 0%; in test [6] it was 0%. In addition, the “%Inh” value in test [7], in test [8], in test [9] and in test [10] was 0% in each case.
For `Cc1ccccc1Cn1ccn2c(=O)cc(N3CCOCC3)nc12` [GSK2269905], the “%Inh” value is reported as 0% in test [1]; 0% in test [2]; 0% in test [3]; 18% in test [4]; 9% in [5]; 0% in [6]. Besides, the “%Inh” value turned out to be 2% in test [7], 0% in [8], 19% in [9] and 31% in [10].
As for `FC(F)(F)c1ccccc1-c1cc(-c2c[nH]nc2-c2ccccn2)ccn1` [GW679396], the “%Inh” value in [1] is 0%; in test [2], 10%; in test [3] it was 0%; in test [4], 15%; in [5], 0%; in test [6], 4%. In addition, the “%Inh” value in [7] amounted to 0%; in [8], 0%; in test [9], 0%; in test [10], 12%.
With `O=c1cc(N2CCOCC2)nc2n(Cc3cccc(Cl)c3Cl)c3ccccc3n12` [GSK2299009], the “%Inh” value was 0% in [1]; 18% in test [2]; 0% in test [3]; 49% in test [4]; 0% in test [5]; 31% in test [6]. For the same compound, the “%Inh” value in test [7] is listed as 4%; in [8] it was 10%; in [9] it was 21%; in test [10], 17%.

The values are drawn from publication PMC5540273 (PLoS ONE, 2017).
